Abeta rescue: qHTS for compounds that reverse cellular toxicity of Amyloid beta (A-beta) peptide in yeast: Primary Screen; yeast expressing A-beta42, growth rescue, OD600, 48 h; response scale: 0% DMSO, 100% iron-clioquinol control; Potency, µM (series often up to 46.1 µM), most hits filed as activators; actives 0.063% (n = 410,000); AID 1347071, 2019; also: nearly all actives have a fitted effect of over 55% in size
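Growth rescue measured by 600 nm absorbance after 48 h yeast culture at 30 C with compound. Values normalized between DMSO and an equimolar ferric chloride plus clioquinol control.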
MmCpn inh: Inhibitors of TCP-1 ring complex (TRiC) of Methanococcus maripaludis (MmCpn): qHTS; Chaperonin Mm-Cpn (Methanococcus maripaludis); purified Mm-Cpn ATPase, ADP Transcreener TR-FRET; Potency, µM (top dose mostly 76.9 µM), hits mostly inhibitors; actives 0.031% (n = 330,000); AID 504842, 2011; also: nearly all actives have a fitted effect of over 80% in size
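Quantitative HTS used 25 nM Mm-CPN and 10 uM ATP in magnesium/KCl Tris buffer, pH 7.4, with 1 mM DTT. Hydrolysis ran 30 min at 37°C; ADP was read by HTRF.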
aSyn yeast inh: qHTS of alpha-syn Inhibitors | Potency, µM (titrated, usually from 46.1 µM), actives largely listed as activators | Yeast expressing alpha-synuclein, growth rescue, BacTiter-Glo, 24 h | AID 652106, 2013 | actives 0.14% (n = 370,000); also: nearly all actives have a fitted effect of over 65% in size
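Rescue of yeast growth: cells expressing toxic alpha-synuclein, induced in galactose at OD600 0.02, incubated with compound 24 h at 30 C. ATP luminescence quantified growth; inhibitors of toxicity appear as activators.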
ClpP mod: qHTS Assay for Activators of ClpP; purified B. subtilis ClpP, FRET peptide cleavage, 20 min; Potency, µM (top dose mostly 57.5 µM); actives 1.9% (n = 340,000); AID 651965, 2013; active = well fitted falling curve with a large enough effect; inconclusive = small, poorly fitted or top-dose-only effect; inactive = no such curve, though single readings can be large or run the other way; also: the source files actives as falling curves though it sought activators and does not explain the sign; nearly all actives have a fitted effect of over 65% in size
Target sequence (P80244 whole entry, looked up): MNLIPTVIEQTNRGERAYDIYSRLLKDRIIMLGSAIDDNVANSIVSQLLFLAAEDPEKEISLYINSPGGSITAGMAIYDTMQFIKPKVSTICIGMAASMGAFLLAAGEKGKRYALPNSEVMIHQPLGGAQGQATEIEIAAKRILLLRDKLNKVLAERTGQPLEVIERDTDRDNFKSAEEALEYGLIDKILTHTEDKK
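Buffer: 100 mM Tris/HCl pH8, 100 mM KCl, 0.05% low protease BSA, 2.5% glycerol, 0.01% Tween-20. ClpP 10 microg/mL final; 20 min RT; delta FRET normalized to ADEP and DMSO controls.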
FUS suppressor: qHTS for Suppressors of FUS Proteinopathy: Primary screen using FUS-linked yeast assay. Potency, µM (top dose mostly 76.6 µM), most hits filed as activators. S. cerevisiae FUS-expressing, growth rescue, OD600, 24 h. actives 0.24% (n = 390,000); also: nearly all actives have a fitted effect of over 55% in size
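Yeast expressing FUS under galactose induction, OD 0.005 in 2% galactose medium; compounds in a dilution series, 24 h at 30C. Growth rescue by absorbance at 600 nm; CP55940 positive control, DMSO negative.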
TDP43 rescue: qHTS of TDP-43 Inhibitors; actives 1.8% (n = 410,000); TDP-43 expressing yeast growth rescue, BacTiter-Glo, 24 h; AID 652104, 2013; Potency, µM (top dose mostly 46.1 µM), hits mostly activators; also: nearly all actives have a fitted effect of over 50% in size
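Yeast cells expressing TDP-43 under galactose induction are exposed to compounds for 24 hr at 30 deg C. BacTiter-Glo luminescence measures growth, so protective compounds score as activators.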
Hits are given with their value; - = inactive; ? = inconclusive; . = no result shown; ! = not confirmed by another sample; [ ] = remark or other dose. Compounds with a hit are over-represented: about 3.6% of the library has one in this group of screens. Unless noted, calls follow the shape of the dose curve; as a rule, active = well fitted curve in the direction sought with a large enough effect; inconclusive = small, poorly fitted or top-dose-only effect, or another doubt; inactive = no such curve, though single readings can be large; an effect the other way counts as inactive or inconclusive.

SMILES	Abeta rescue	MmCpn inh	aSyn yeast inh	ClpP mod	FUS suppressor	TDP43 rescue
CC(C)CCNC(=O)c1cc(Sc2ccc(F)cc2F)nc2ccccc12	-	.	.	-	-	-
COc1cccc(-c2cc3nc(-c4ccco4)cc(N4CCN(C(C)=O)CC4)n3n2)c1	.	.	.	.	-	.
Cc1cccc(NC(=O)N2CCC(c3nc4ccccc4o3)CC2)c1	-	-	-	-	-	-
CCNc1nc(NC(C)C)nc(SCCOC(=O)c2ccccc2)n1	-	-	-	-	-	13µM
Cc1ccc(-n2c(=O)c3c4c(sc3n(Cc3cc(=O)n5ccccc5n3)c2=O)CCC4)cc1C	-	-	-	28µM!	-	-
Cc1ccccc1-c1cccc([C@@H]2C[C@H]3[C@H](CON3C)CN2Cc2cc(Cl)cc(Cl)c2)c1	-	.	-	-	-	20µM
Nn1cnc2c(c1=O)C1(CCCCC1)Cc1ccccc1-2	-	-	-	-	.	10µM
Cc1ccc(NS(=O)(=O)c2ccc3nc(-c4ccccc4)[nH]c3c2)c(Cl)c1	-	.	.	-	-	-
COc1cccc(CC(NC(C)=O)C(=O)NC2CCN(c3nc(C)cc(C)c3C#N)CC2)c1 (stereo not given)	-	-	-	?	-	-
COc1ccc(NS(=O)(=O)c2ccc(NC(=O)c3ccc(N(C)S(C)(=O)=O)cc3)cc2)c(OC)c1	-	-	-	25µM	.	-
O=C(NC(NC(=S)Nc1ccccc1C(=O)O)C(Cl)(Cl)Cl)c1ccco1 (stereo not given)	-	-	-	28µM	.	-
Cc1ccc(CNC(=O)c2sc3nc4n(c(=O)c3c2C)CCCCC4)cc1	-	.	.	-	-	25µM
Cc1cccc(NC(=O)c2ccc3nc(CCc4ccccc4)oc3c2)c1C	-	.	.	-	-	-
COc1ccc(CNC(C)C2COc3ccccc3O2)c(OC)c1 (stereo not given)	-	-	-	28µM	-	-
O=C(Nc1ccc(Br)cn1)c1cnn2c1NC(=C1CC1)C=C2C(F)F	.	.	-	-	.	.
CCCCCNCC(=O)Nc1cccc(C(=O)Nc2cccc(C(F)(F)F)c2)c1	-	-	-	28µM	-	-[9.22 µM]
Cc1cccc(S(=O)(=O)NCCC(=O)OC(C)C(=O)NC(=O)NC2CCCCC2)c1 (stereo not given)	-	-	-	32µM	-	-
Cc1cc(NC(=O)c2ccccc2Cl)n(C(C)(C)C)n1	-	-	-	16µM	-	-
COc1ccccc1NNC(=O)c1cc(C(C)(C)C)nn1Cc1ccccc1	-	-	-	.	-	-[1.82 µM]
O=S(=O)(NCCc1nnc2ccc(SCc3c(F)cccc3Cl)nn12)c1ccccc1	-	.	.	-	-	-
O=C(Cc1ccc(Cl)cc1)Nc1ccc(NC(=O)c2ccccc2)cc1	-	-	-	?	-	-
COc1ccc(-c2nc(Cn3c(SCc4ccc(F)cc4)nc4cccnc43)c(C)o2)cc1	-	.	.	-	-	-
Cc1ccc2c(/C=C/c3ccc(N(C)C)cc3)ccnc2c1C	.	.	.	-	.	.
OCCNC1=NCCN1	-	-	-	31.6µM	-	-
COC(=O)c1ccccc1NC(=O)C1=C(C)C(=O)OC12CCC(C)CC2 (stereo not given)	-	.	.	-	-	?
COc1ccc(/C(N)=N/OC(=O)CC2CCCCC2)cc1	-	-	-	-	-	3.2µM
O=C(c1cc(S(=O)(=O)N2CCCC2)c[nH]1)N1CCN(c2cccc(Cl)c2)CC1	-	.	.	-	-	-
CCc1cccc(NC(=O)c2cc3c(=O)n(Cc4ccccc4)ccc3nc2C)c1	-	.	.	-	?	-
COc1cccc(-c2cc(C(F)(F)F)nc(NCCc3ccccc3)n2)c1	-	.	.	28µM	-	-
